Reference: PubChem BioAssay AID1159580 (chemical genetic matrix, 2015)
The campaign covered roughly 5,500 compounds. About 2,000 (36%) were called active. About 18% were inconclusive and are not listed. Cut-off read from the data, not from the text of the source: active = normalized growth mostly below about 0.91 (no sharp cut-off); inconclusive = no clear call, values can overlap the other calls; inactive = mostly above about 0.92. This is one part of the list.

Test: chemical genetic growth profiling, strain panel (AID 1159580);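 note: tested at 20 µM; growth read once vehicle control cultures reached saturation at 30 °C; 1 = growth at the plate median or of vehicle wells; lower values mean less growth of the strain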
Conditions: S. cerevisiae deletion strains, growth OD

Measured: normalized growth

O=C(CC(=O)c1ccccc1)c1ccccc1
active: locus YAL021C, strain ccr4, active compounds read low 0.0705 | locus YAL026C, strain drs2, active compounds read low 0.175 | locus YAL030W, strain snc1, active compounds read low 0.318 | locus YBL061C, strain skt5, active compounds read low 0.12 | locus YBR009C, strain hhf1, active compounds read low 0.194 | locus YBR023C, strain chs3, active compounds read low 0.211 | locus YBR171W, strain sec66, active compounds read low 0.735 | locus YBR231C, strain swc5, active compounds read low 0.177 | locus YBR279W, strain paf1, active compounds read low 0.453 | locus YCL011C, strain gbp2, active compounds read low 0.3 | locus YCL016C, strain dcc1, active compounds read low 0.43 | locus YCL069W, strain vba3, active compounds read low 0.362 | locus YCR088W, strain abp1, active compounds read low 0.462 | locus YDL005C, strain med2, active compounds read low 0.596 | locus YDL040C, strain nat1, active compounds read low 0.698 | locus YDR001C, strain nth1, active compounds read low 0.639 | locus YDR069C, strain doa4, active compounds read low 0.0695 | locus YDR137W, strain rgp1, active compounds read low 0.135 | locus YDR159W, strain sac3, active compounds read low 0.541 | locus YDR195W, strain ref2 0.516 | locus YDR297W, strain sur2, active compounds read low 0.192 | locus YDR334W, strain swr1, active compounds read low 0.152 | locus YDR335W, strain msn5, active compounds read low 0.227 | locus YDR392W, strain spt3, active compounds read low 0.396 | locus YEL003W, strain gim4, active compounds read low 0.379 | locus YEL037C, strain rad23, active compounds read low 0.342 | locus YEL061C, strain CIN8 (second series), active compounds read low 0.437 | locus YER015W, strain faa2, active compounds read low 0.122 | locus YER016W, strain bim1, active compounds read low 0.544 | locus YER111C, strain swi4, active compounds read low 0.204 | locus YER155C, strain BEM2 (second series), active compounds read low 0.381 | locus YFR010W, strain ubp6, active compounds read low 0.171 | locus YGL167C, strain pmr1, active compounds read low 0.166 | locus YGL173C, strain kem1, active compounds read low 0.119 | locus YGL227W, strain vid30, active compounds read low 0.725 | locus YGL240W, strain doc1, active compounds read low 0.457 | locus YGL253W, strain hxk2, active compounds read low 0.147 | locus YHR013C, strain ard1, active compounds read low 0.14 | locus YHR027C, strain rpn1, active compounds read low 0.0797 | locus YHR030C, strain SLT2, active compounds read low 0.515 | locus YHR079C, strain IRE1, active compounds read low 0.468 | locus YHR142W, strain chs7, active compounds read low 0.171 | locus YJL092W, strain hpr5, active compounds read low 0.432 | locus YJL095W, strain BCK1 (second series), active compounds read low 0.108 | locus YJL095W, strain BCK1, active compounds read low 0.524 | locus YJL115W, strain asf1, active compounds read low 0.546 | locus YJL129C, strain trk1, active compounds read low 0.596 | locus YJL154C, strain vps35, active compounds read low 0.237 | locus YJL164C, strain tpk1, active compounds read low 0.154 | locus YJL166W, strain qcr8, active compounds read low 0.16 | locus YJR066W, strain TOR1, active compounds read low 0.565 | locus YKL160W, strain elf1, active compounds read low 0.578 | locus YKR026C, strain gcn3, active compounds read low 0.685 | locus YKR091W, strain srl3, active compounds read low 0.527 | locus YLL001W, strain dnm1, active compounds read low 0.363 | locus YLL026W, active compounds read low 0.373 | locus YLL041C, strain sdh2, active compounds read low 0.328 | locus YLR027C, strain aat2, active compounds read low 0.261 | locus YLR113W, strain HOG1, active compounds read low 0.348 | locus YLR221C, strain rsa3, active compounds read low 0.284 | locus YLR258W, strain gsy2, active compounds read low 0.234 | locus YLR262C, strain YPT6 (second series), active compounds read low 0.101 | locus YLR320W, strain mms22, active compounds read low 0.207 | locus YLR342W, strain FKS1, active compounds read low 0.344 | locus YLR357W, strain rsc2, active compounds read low 0.471 | locus YLR370C, strain arc18, active compounds read low 0.147 | locus YLR384C, strain iki3, active compounds read low 0.437 | locus YML120C, strain ndi1, active compounds read low 0.498 | locus YMR058W, strain fet3, active compounds read low 0.0728 | locus YMR125W, strain sto1, active compounds read low 0.82 | locus YMR129W, active compounds read low 0.393 | locus YMR205C, strain PFK2, active compounds read low 0.242 | locus YMR231W, strain pep5, active compounds read low 0.0832 | locus YNL071W, strain lat1, active compounds read low 0.351 | locus YNL183C, strain NPR1, active compounds read low 0.517 | locus YNL209W, strain ssb2, active compounds read low 0.0845 | locus YNL248C, strain rpa49, active compounds read low 0.552 | locus YNL322C, strain KRE1 (second series), active compounds read low 0.619 | locus YNR049C, strain mso1, active compounds read low 0.434 | locus YOR001W, strain rrp6, active compounds read low 0.45 | locus YOR070C, strain gyp1, active compounds read low 0.575 | locus YOR080W, strain dia2, active compounds read low 0.127 | locus YOR083W, strain WHI5, active compounds read low 0.186 | locus YOR106W, strain vam3, active compounds read low 0.0633 | locus YOR231W, strain MKK1, active compounds read low 0.497 | locus YOR265W, strain rbl2, active compounds read low 0.179 | locus YOR270C, strain vph1, active compounds read low 0.105 | locus YOR290C, strain snf2, active compounds read low 0.391 | locus YPL051W, strain arl3, active compounds read low 0.102 | locus YPL078C, strain atp4, active compounds read low 0.414 | locus YPL106C, strain sse1, active compounds read low 0.416 | locus YPL240C, strain hsp82, active compounds read low 0.4 | locus YPL256C, strain CLN2, active compounds read low 0.57
